Test results as given in PubChem BioAssay.

Experiment: small-molecule microarray binders of probe aNog, primary screen, biochemical, biotinylated probe, 635/667 nm fluorescence (AID 1115);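 further: probe is biotinylated aNog protein used at 0.15 µg/mL for 1 h at 4 C; z-score combines 667 nm fluorescence of each spot with its signal to noise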
Conditions: higher = more signal
`CC(C)N1C(=O)c2ccccc2[C@](C)(C(=O)NCCN2CCOCC2)[C@@H]1c1ccc(CO)cc1` gave a composite z-score of -0.213.
In the case of `COCCCNC(=O)[C@@H]1c2ccccc2C(=O)N(Cc2ccccc2Cl)[C@H]1c1ccc(CO)cc1`, the composite z-score is reported as -0.382.
With `CC(C)NC(=O)[C@@]1(c2ccc([N+](=O)[O-])cc2)CC(=O)N(C2CCCCC2)[C@@H]1c1ccc(CO)cc1I` the composite z-score was 0.176.
`C=C(CCCC)/C(=C/C[C@H](OC(C)=O)c1ccccc1OCCO)c1cc(C(=O)OC)ccc1OC` gave a composite z-score of -0.0184.
`COCCOC(=O)N1C(=O)[C@@]2(c3cc(C#Cc4ccc(OC)cc4)ccc31)[C@H](c1ccc(O)cc1)N1[C@H](c3ccccc3)[C@H](c3ccccc3)OC(=O)[C@H]1[C@@H]2C(=O)N1CCc2cc(OC)c(OC)cc2C1` showed a composite z-score of 0.27.
Work on `O=C1C2C=CC(C(O)Cc3ccccc3)N(n3cnnc3)C2C(=O)N1Cc1ccccc1` (stereo unspecified) yielded a composite z-score of 0.908.
Compound `C=CC[C@]1(C(=O)NCc2ccccc2)N=C(c2ccc(OCCCO)cc2)O[C@H]1c1ccccc1N=[N+]=[N-]` has a composite z-score of -0.572.
Work on `CCOC(=O)C[C@H]1[C@H](OC(=O)c2ccc(C(=O)c3ccccc3)cc2)[C@@H](NC(=O)c2ccc3ccccc3n2)c2cc(OCCCO)ccc2N1C(=O)c1ccccc1` yielded a composite z-score of 0.217.
`CN(C)C(=O)[C@@]1(CCS(=O)(=O)c2ccccc2)COC(c2ccc(OCCCO)cc2)=N1` gave a composite z-score of -0.288.
In the case of `COc1ccccc1CN1C(=O)c2ccccc2[C@@H](C(=O)NC2CC2)[C@@H]1c1ccc(CO)cc1`, the composite z-score is reported as -0.519.
`COC(=O)[C@H](Cc1ccccc1)N[C@@H](/C=C/C1CC1)[C@H](O)Cc1ccccc1` showed a composite z-score of -0.349.
